{"source": "PubChem BioAssay (Tox21)", "note": "The source made the active and inactive calls. Entries that show only a call come without a potency. The call rests on the fitted dose curve; in most records, active means well fitted curve in the direction sought with a large enough effect in the repeat runs; inconclusive means weak or mixed curves; inactive means flat fitted curve, though single readings scatter.", "data": [{"assay": "qHTS assay to test for compound auto fluorescence at 460 nm (blue) in HEK293 cells (AID 720678); further: potency means the concentration at half of the fitted maximal effect; tags describe the fitted curve by direction and shape or compound fluorescence and quenching", "details": "blue autofluorescence 405/460 nm; series mostly up to 46 µM", "from_the_text": "National Center for Advancing Translational Sciences [NCATS]\nNIH Chemical Genomics Center [NCGC]\nU.S. Environmental Protection Agency [EPA]\nNational Institutes of Environmental Health Sciences [NIEHS]\nNational Toxicology Program [NTP]\nU.S. Food and Drug Administration [FDA]\nCompound auto fluorescence often interferes with screening of the compound library against various biological targets and signaling pathways. Some of these compounds may have fluorophoric properties. Such properties may interfere with the assay outputs resulting in false positives and/or negatives. To decrease such complications and ensure the compound activities are relevant in terms of biological response, the Tox21 10K compound library was screened for auto fluorescence.\nFrom the fluorophores used as reporter signals in our screening assays, the auto fluorescence equivalencies of compounds against three fluorophores have been evaluated: Triamterene, Fluorescein and Rose Bengal sodium for blue, green and red fluorescence, respectively. The fluorescence intensities were measured using Excitation/Emission wavelengths at 405/460nm, 485/535nm and 540/590nm for blue, green and red labels, respectively. This assay includes the blue fluorescence data.\nTox21 Assay Protocol Summary:\n2,000 HEK293 cells in 5 uL of culture medium containing 10% dialyzed FBS per well were dispensed into black wall/clear bottom 1536-well plates using a Multidrop Combi Dispenser (Thermo Scientific). The assay plates were incubated for 4-5 hr at 37C to allow cell attachment to the well bottom, followed by the transfer of 23 nL compound or DMSO vehicle by a pintool work station (Kalypsys, San Diego, CA). After the assay plates were incubated overnight at 37C and 5% CO2, fluorescence intensities in the assay plates were measured by an Envision (PerkinElmer, Shelton, CT) plate reader using three labels for measuring blue, green and red fluorescence at […] 460, 535 and 590nm respectively.", "values": [{"molecule": "COc1cc([C@@H]2c3cc4c(cc3C(O[C@@H]3O[C@@H]5COC(c6cccs6)O[C@H]5[C@H](O)[C@H]3O)C3COC(=O)[C@@H]32)OCO4)cc(OC)c1O", "note": "(stereo not given in full)", "Potency": "inactive"}, {"molecule": "Cc1onc(-c2ccccc2)c1C(=O)N[C@@H]1C(=O)N2[C@@H]1SC(C)(C)[C@@H]2C(=O)O", "Potency": "inactive"}, {"molecule": "NNc1nnc(Cc2ccncc2)c2ccccc12", "Potency": "inactive"}, {"molecule": "NC(=S)N=Nc1ccc(NN=C(N)N)cc1", "Potency": "inactive"}, {"molecule": "CC(O)[C@H]1CC[C@H]2[C@@H]3CC[C@@H]4C[C@@H](O)CC[C@]4(C)[C@H]3CC[C@]12C", "note": "(stereo not given in full)", "Potency": "inactive"}, {"molecule": "CNC(C)CCC=C(C)C", "note": "(stereo not given)", "Potency": "inactive"}, {"molecule": "CC(O)[C@@H]1NC(=O)[C@H](CCCCN)NC(=O)[C@@H](Cc2c[nH]c3ccccc23)NC(=O)[C@H](Cc2ccccc2)NC(=O)[C@@H](NC(=O)[C@H](N)Cc2ccccc2)CSSC[C@@H](C(=O)N[C@H](CO)[C@@H](C)O)NC1=O", "note": "(stereo not given in full)", "Potency": "inactive"}, {"molecule": "C[C@H](O)[C@H](O)[C@H]1CNc2nc(N)[nH]c(=O)c2N1", "Potency": "12.6 µM [fluorescent] (active)"}, {"molecule": "O=S(=O)(O)Oc1ccc(C(c2ccc(OS(=O)(=O)O)cc2)c2ccccn2)cc1", "Potency": "inactive"}, {"molecule": "CC(C)Cc1ccc([C@@H](C)C(=O)NS(C)(=O)=O)cc1", "Potency": "inactive"}, {"molecule": "Nc1ccn(C[C@@H](CO)OCP(=O)(O)O)c(=O)n1", "Potency": "inactive"}, {"molecule": "O=C(/C=C/c1cccc(F)c1)NC1CC1", "Potency": "inactive"}, {"molecule": "C[C@]12CC[C@@H]3c4ccc(O)cc4CC[C@H]3[C@@H]1CC[C@@H]2OP(=O)(O)O", "Potency": "inactive"}, {"molecule": "C[C@@H]1C[C@H]2[C@@H]3CCC4=CC(=O)C=C[C@]4(C)[C@@]3(F)[C@@H](O)C[C@]2(C)[C@@]1(O)C(=O)COC(=O)c1cccc(S(=O)(=O)O)c1", "Potency": "inactive"}, {"molecule": "CC(CCc1ccc(O)cc1)NCC(O)c1ccc(O)cc1", "note": "(stereo not given)", "Potency": "inactive"}, {"molecule": "COc1ccc(C2(C#N)CCC(C(=O)O)CC2)cc1OC1CCCC1", "note": "(stereo not given)", "Potency": "inactive"}, {"molecule": "OC[C@H]1OC([S-])[C@H](O)[C@@H](O)[C@@H]1O.[Au+]", "note": "(stereo not given in full)", "Potency": "inactive"}, {"molecule": "CC[C@]1(O)CC2CN(CCc3c([nH]c4ccccc34)[C@@](C(=O)OC)(c3cc4c(cc3OC)N(C)[C@H]3[C@@](O)(C(N)=O)[C@H](O)[C@]5(CC)C=CCN6CC[C@]43[C@@H]65)C2)C1", "note": "(stereo not given in full)", "Potency": "inactive"}, {"molecule": "O=P(O)(O)OC(Cn1cncn1)(Cn1cncn1)c1ccc(F)cc1F", "Potency": "inactive"}, {"molecule": "CC1(C)[C@@H]2CC[C@@]1(C)[C@H](OC(=O)CSC#N)C2", "Potency": "inactive"}, {"molecule": "CC(C)c1nc(N(C)S(C)(=O)=O)nc(-c2ccc(F)cc2)c1/C=C/C(O)CC(O)CC(=O)O", "note": "(stereo not given)", "Potency": "inactive"}, {"molecule": "O=C(c1cc2ccccc2o1)N1CCN(Cc2ccccc2)CC1", "Potency": "inactive"}, {"molecule": "CC1C(=O)CC2C3(C)CCC2(C(C)C(=O)O)C(=O)C13", "note": "(stereo not given)", "Potency": "inactive"}, {"molecule": "CCCCC[C@H](O)/C=C/[C@@H]1[C@H]2C/C(=C/CCCC(=O)O)O[C@H]2C[C@H]1O", "Potency": "inactive"}, {"molecule": "CC(C)=CCC/C(C)=C/C=C/C(C)=C/C=C/C(C)=C/C=C/C=C(C)/C=C/C=C(C)/C=C/C=C(\\C)CCC=C(C)C", "Potency": "inactive"}, {"molecule": "C=C1CC[C@H](O)CC1=C/C=C1\\CCC[C@]2(C)[C@@H]([C@H](C)CC[C@@H](O)C(C)(C)O)CC[C@@H]12", "Potency": "inactive"}, {"molecule": "CCC[C@@H]1C[C@@H](C(=O)N[C@@H]([C@H]2O[C@H](SC)[C@H](O)[C@@H](O)[C@H]2O)[C@H](C)Cl)N(C)C1", "Potency": "inactive"}, {"molecule": "CC(C)(S)[C@@H](N)C(=O)O", "Potency": "inactive"}, {"molecule": "CCCCCCCCCCCCCCCCSCC(COC)COP(=O)([O-])OCC[N+](C)(C)C", "note": "(stereo not given)", "Potency": "inactive"}, {"molecule": "CC(C)(C)C1(O)CCN2CC3c4ccccc4CCc4cccc(c43)C2C1", "note": "(stereo not given)", "Potency": "inactive"}, {"molecule": "CCC(=O)OCC(=O)[C@@]1(OC(=O)CC)[C@H](C)C[C@H]2[C@@H]3CCC4=CC(=O)C=C[C@]4(C)[C@@]3(F)[C@@H](O)C[C@@]21C", "Potency": "inactive"}, {"molecule": "CC[C@H](C)[C@H]1O[C@]2(CC[C@@H]1C)C[C@@H]1C[C@@H](C/C=C(\\C)[C@@H](O[C@H]3C[C@H](OC)[C@@H](O[C@H]4C[C@H](OC)[C@@H](O)[C@H](C)O4)[C@H](C)O3)[C@@H](C)/C=C/C=C3\\CO[C@@H]4[C@H](O)C(C)=C[C@@H](C(=O)O1)[C@]34O)O2", "Potency": "inactive"}, {"molecule": "CCCCC[C@H](O)/C=C/[C@H]1[C@H](O)CC(=O)[C@@H]1CCCCCCC(=O)O", "Potency": "inactive"}, {"molecule": "Cn1c(O)c(N=NC(N)=S)c2ccccc21", "Potency": "inactive"}, {"molecule": "C=C1CC[C@H](O)CC1=C/C=C1\\CCC[C@]2(C)[C@@H]([C@H](C)CCCC(C)(C)O)CC[C@@H]12", "Potency": "inactive"}, {"molecule": "O=C1N=C2SCCN2C(=O)C1Cc1ccc(Cl)cc1", "note": "(stereo not given)", "Potency": "inactive"}, {"molecule": "CC(C)N1CCN(c2ccc(OC[C@H]3CO[C@](Cn4cncn4)(c4ccc(Cl)cc4Cl)O3)cc2)CC1", "Potency": "inactive"}, {"molecule": "C[C@]12CC[C@@H]3c4ccc(OS(=O)(=O)O)cc4CC[C@H]3[C@@H]1CCC2=O", "Potency": "inactive"}, {"molecule": "CCCOc1ccc2nc(NC(=O)OC)sc2c1", "Potency": "inactive"}, {"molecule": "CC(C)CN(C[C@@H](O)[C@H](Cc1ccccc1)NC(=O)O[C@H]1CO[C@H]2OCC[C@H]21)S(=O)(=O)c1ccc(N)cc1", "Potency": "inactive"}]}]}
